{"source": "PubChem BioAssay (EPA / NIEHS)", "note": "Calls of active or inactive are those of the source. The calls were made as follows: active = hit-call score of the fitted dose curve at least 0.9, where 1 is the maximum; inactive = score below 0.9.", "data": [{"assay": "Tanguay_ZF_120hpf_MUSC: Oregon State University Tanguay Lab 120 Hour Post-fertilization zebrafish Assay for Muscle Malformation (AID 2284401)", "description": "Tanguay_ZF_120hpf is a whole embryo, multiplexed endpoint assay using zebrafish larvae exposed for 120 hours post fertilization on a 96-well plate.Tanguay_ZF_120hpf_MUSC is one of one assay component(s) measured or calculated from the Tanguay_ZF_120hpf assay. It is designed to make measurements of zebrafish development as detected with brightfield microscopy of developing zebrafish embryos.Data from the assay component Tanguay_ZF_120hpf_MUSC was analyzed into 1 assay endpoints. This assay endpoint, Tanguay_ZF_120hpf_MUSC, was analyzed in the positive analysis fitting direction relative to DMSO as the negative control and baseline of activity. Using a type of morphology reporter, gain-of-signal activity can be used to understand changes in developmentals as they relate to the whole embryo. To generalize the intended target to other relatable targets, this assay endpoint is annotated to the zebrafish development intended target family, where the subfamily is myogensis.\nZebrafish husbandry: Tropical 5D wild-type adult zebrafish were housed in at an approximate density of 1000 per 100 gallon tank at the Sinnhuber Aquatic Research Laboratory, Oregon State University, Corvallis, OR. Each tank was kept at standard laboratory conditions of 28C on a 14-h light/10-h dark photoperiod in fish water consisting of reverse osmosis water supplemented with a commercially available salt (Instant Ocean). Spawning funnels were placed into the tanks the night prior, and embryos were collected and staged. To increase bioavailability, the chorion was enzymatically removed using pronase (63.6mg/ml, >/= 3.5U/mg, Sigma-Aldrich: P5147) at 4 hours post fertilization (hpf) using a custom automated dechorionator.Chemical exposures: Six hpf dechorionated embryos were placed 1 embryo per well in a 96-well plate prefilled with 90 ul of EM using automated embryo placement systems (AEPS). Ten microliters of each row of dilution plate 2 was added to 2 exposure plates. The final DMSO concentration used was 0.64% (vol/vol). Thirty-two embryos were also exposed to 5uM trimethyltin chloride (positive control). Plates were sealed to prevent evaporation and foil covered to reduce light exposure and kept in a 28C incubator. Embryos were statically exposed until 120 hpf. At 24 hpf, embryos were assessed for photomotor response using a custom photomotor response analysis tool (PRAT) and for developmental toxicity endpoints (MO24: mortality at 24 hpf, DP: developmental progression, SM: spontaneous movement, and NC: notochord distortion). At 120 hpf, locomotor activity was measured using Viewpoint Zebralab and assessed for 13 endpoints. Zebrafish acquisition and analysis program (ZAAP), a custom program designed to inventory, acquire, and manage zebrafish data, was used to collect developmental endpoints as either present or absent (i.e., binary responses were recorded). If mortality occurred for an embryo (at either 24 or 120 hpf), the non-mortality endpoints were not measured.", "values": [{"smiles": "OCC(F)(F)C(F)(F)C(F)(F)F", "outcome": "inactive"}, {"smiles": "FC(F)(F)C(F)(F)C(F)(F)C(F)(F)C(F)(F)CCI", "outcome": "inactive"}, {"smiles": "O=C(O)C(F)(OC(F)(F)C(F)(OC(F)(F)C(F)(OC(F)(F)C(F)(F)C(F)(F)F)C(F)(F)F)C(F)(F)F)C(F)(F)F", "note": "(stereo not given)", "outcome": "inactive"}, {"smiles": "C=CC(=O)OCCC(F)(F)C(F)(F)C(F)(F)C(F)(F)C(F)(F)C(F)(F)C(F)(F)C(F)(F)F", "outcome": "inactive"}, {"smiles": "O=S(=O)(Cl)C(F)(F)C(F)(F)C(F)(F)C(F)(F)C(F)(F)C(F)(F)C(F)(F)C(F)(F)F", "outcome": "inactive"}, {"smiles": "Cc1ccc(S(=O)(=O)OCC(F)(F)C(F)(F)C(F)(F)C(F)(F)C(F)(F)C(F)F)cc1", "outcome": "inactive"}, {"smiles": "O=C(O)C(F)(F)C(F)(F)C(F)F", "outcome": "inactive"}, {"smiles": "FC(F)(F)COC(OCC(F)(F)F)OCC(F)(F)F", "outcome": "inactive"}, {"smiles": "C=C(C)C(=O)OCC(F)(F)C(F)(F)C(F)(F)C(F)(F)C(F)(F)C(F)(F)C(F)(F)F", "outcome": "inactive"}, {"smiles": "O=S(=O)(O)CCC(F)(F)C(F)(F)C(F)(F)C(F)(F)F", "outcome": "inactive"}, {"smiles": "O=C(O)C(F)(F)OC(F)(F)C(F)(F)OC(F)(F)C(F)(F)OC(F)(F)C(F)(F)C(F)(F)C(F)(F)F", "outcome": "inactive"}, {"smiles": "FC1CC(F)(F)C(F)(F)C1(F)F", "note": "(stereo not given)", "outcome": "inactive"}, {"smiles": "OCCC(F)(F)C(F)(F)C(F)(F)C(F)(F)F", "outcome": "inactive"}, {"smiles": "O=C(O)CCC(F)(F)C(F)(F)C(F)(F)C(F)(F)C(F)(F)F", "outcome": "inactive"}, {"smiles": "O=C(CC(=O)C(F)(F)C(F)(F)F)C(F)(F)F", "outcome": "inactive"}, {"smiles": "O=C(O)C(F)(F)C(F)(F)F", "outcome": "inactive"}, {"smiles": "O=C(Cl)C(F)(F)C(F)(F)C(F)(F)C(=O)Cl", "outcome": "inactive"}, {"smiles": "C=CC(=O)OCC(F)(F)C(F)(F)C(F)(F)C(F)(F)C(F)(F)C(F)(F)C(F)(F)F", "outcome": "inactive"}, {"smiles": "NC(=O)C(F)(F)C(F)(F)C(F)(F)C(F)F", "outcome": "inactive"}, {"smiles": "OCCC(F)(F)C(F)(F)C(F)(F)C(F)(F)C(F)(F)C(F)(F)F", "outcome": "inactive"}, {"smiles": "CO[Si](C)(CCC(F)(F)C(F)(F)C(F)(F)C(F)(F)C(F)(F)C(F)(F)F)OC", "outcome": "inactive"}, {"smiles": "CCN(CCO)S(=O)(=O)C(F)(F)C(F)(F)C(F)(F)C(F)(F)C(F)(F)C(F)(F)C(F)(F)C(F)(F)F", "outcome": "inactive"}, {"smiles": "FC(F)(F)C(F)(F)C(F)(F)C(F)(F)CCI", "outcome": "inactive"}, {"smiles": "FC(F)=C(F)C(F)(F)C(F)(F)C(F)(F)C(F)(F)C(F)(F)C(F)(F)F", "outcome": "inactive"}, {"smiles": "O=C(O)C(F)(F)C(F)(F)C(F)(F)C(F)(F)C(F)(F)C(F)(F)C(F)(F)C(F)(F)C(F)(F)C(F)(F)C(F)(F)C(F)(F)C(F)(F)F", "outcome": "inactive"}, {"smiles": "C=CC(=O)OCC(F)(F)C(F)(F)C(F)(F)C(F)(F)COC(=O)C=C", "outcome": "inactive"}, {"smiles": "FC(F)(F)C(F)(F)C(F)(F)C(F)(F)C(F)(F)C(F)(F)C(F)(F)I", "outcome": "inactive"}, {"smiles": "O=C(O)C(F)(F)C(F)(F)C(F)(F)C(F)(F)C(F)(F)C(F)(F)C(F)(F)C(F)(F)C(F)(F)C(F)(F)C(F)(F)C(F)(F)F", "outcome": "inactive"}, {"smiles": "NC(=O)C(F)(F)C(F)(F)C(F)(F)F", "outcome": "inactive"}, {"smiles": "FC(F)(F)C(F)(F)C(F)(F)CI", "outcome": "inactive"}, {"smiles": "OCC(O)CC(F)(F)C(F)(F)C(F)(F)C(F)(F)F", "note": "(stereo not given)", "outcome": "inactive"}, {"smiles": "FC(F)(F)C(F)(F)CNCC(F)(F)C(F)(F)F", "outcome": "inactive"}, {"smiles": "O=S(=O)(O)C(F)(F)C(F)(F)C(F)(F)C(F)(F)C(F)(F)C(F)(F)C(F)(F)F", "outcome": "inactive"}, {"smiles": "NC(=O)C(F)(F)C(F)(F)C(F)(F)C(F)(F)C(N)=O", "outcome": "inactive"}, {"smiles": "FC(F)(F)C(F)(F)C(F)(F)C(F)(F)C(F)(F)C(F)(F)C(F)(F)C(F)(F)F", "outcome": "inactive"}, {"smiles": "OC(O)(C(F)C(O)(O)C(F)(F)F)C(F)(F)F", "outcome": "inactive"}, {"smiles": "O=C(O)C(F)(F)C(F)(F)C(F)(F)C(F)(F)C(F)(F)C(F)(F)C(F)(F)C(F)(F)Cl", "AC50": "39.3 µM (active)"}, {"smiles": "FC(F)(F)C(F)(F)C(F)(F)CC1CO1", "note": "(stereo not given)", "outcome": "inactive"}, {"smiles": "C=CC(=O)OCC(F)(F)C(F)(F)C(F)(F)COC(=O)C=C", "outcome": "inactive"}, {"smiles": "COC(=O)CCC(F)(F)C(F)(F)C(F)(F)C(F)(F)F", "outcome": "inactive"}]}]}
